High-throughput results as filed in PubChem.
This is a sample that favours compounds with a hit; in the whole collection about 5.9% have one here.
HSF1 activator: increases HSF-1 driven luciferase reporter signal; NIH3T3-HGL HSF-1 luciferase reporter, MG132, 8 h; 100% = twice DMSO control signal; activation, % at 9 µM; actives 1.7% (n = 300,000); AID 504408;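 active = mean replicate activation of at least 50% with a set share of replicates each reaching 50%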;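 also: 0% = median of the neutral control wells and 100% = twice that signal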
HSF1 inhib: HSF1 inhibition; AID 2098; actives 0.77% (n = 300,000); activity change, negative = inhibition, % at 7.5 µM (by protocol); NIH3T3-HGL HSE-luciferase, MG132-induced, luminescence 8 h; active compounds read low;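 active = more than half of replicate wells show activity change below -50%, luminescence cut by over half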;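 also: luciferase reports HSF-1 transcriptional activity via heat shock element; 0% = median of DMSO wells and -100% = zero luminescence signal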
AHR activator: human AHR activation; P35869; activation, % at 5 µM; actives 2.5% (n = 320,000); AHR-responsive luciferase reporter cells, luminescence; in the data active = activation above about 47%;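 also: 0% = vehicle wells and 100% = reference agonist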
Target sequence (P35869 whole entry, looked up): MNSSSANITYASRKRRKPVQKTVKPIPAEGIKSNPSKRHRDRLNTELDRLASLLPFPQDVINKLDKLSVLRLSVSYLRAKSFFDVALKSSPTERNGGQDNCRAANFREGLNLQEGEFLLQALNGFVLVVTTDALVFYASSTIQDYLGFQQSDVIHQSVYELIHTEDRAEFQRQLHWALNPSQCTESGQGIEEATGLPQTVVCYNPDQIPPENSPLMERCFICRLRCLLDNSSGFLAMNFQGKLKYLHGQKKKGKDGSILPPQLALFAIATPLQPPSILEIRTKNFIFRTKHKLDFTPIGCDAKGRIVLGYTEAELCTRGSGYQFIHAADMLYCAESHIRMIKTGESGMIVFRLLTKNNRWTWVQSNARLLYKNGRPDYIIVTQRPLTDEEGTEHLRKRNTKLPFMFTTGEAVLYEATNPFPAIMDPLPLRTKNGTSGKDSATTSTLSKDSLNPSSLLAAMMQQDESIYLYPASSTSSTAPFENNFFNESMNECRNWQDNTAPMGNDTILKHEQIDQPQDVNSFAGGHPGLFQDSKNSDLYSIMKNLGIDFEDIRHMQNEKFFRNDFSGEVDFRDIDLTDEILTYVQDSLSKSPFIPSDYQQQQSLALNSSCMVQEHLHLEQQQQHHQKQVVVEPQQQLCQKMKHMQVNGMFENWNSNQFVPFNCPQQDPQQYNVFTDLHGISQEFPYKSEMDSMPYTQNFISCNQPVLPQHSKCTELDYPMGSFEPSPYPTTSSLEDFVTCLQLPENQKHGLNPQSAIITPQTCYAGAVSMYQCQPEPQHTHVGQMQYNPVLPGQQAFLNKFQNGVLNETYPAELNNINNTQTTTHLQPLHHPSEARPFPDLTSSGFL
HSP90 refold inh: blocks HSP90-mediated luciferase refolding in reticulocyte lysate | Rabbit reticulocyte lysate, luciferase refolding luminescence, 3 h | inhibition, % at 5.6 µM | actives 0.91% (n = 290,000) | AID 1789;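 active = inhibition above the screen-wide mean plus 3 SD, computed separately per campaign, cut at about 16% in these data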;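 also: 0% = DMSO wells and 100% = 60 µM geldanamycin wells; inhibitors lower the luminescence because luciferase stays unfolded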
GAA850 FXN act: increases GAA850 frataxin promoter reporter activity. HEK293 lucGAA850 FXN promoter luciferase reporter, 24 h; percent of 10 µM SAHA response. activation, % at 6 µM. actives 0.56% (n = 360,000). AID 540364;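 active = activation above the average of all compounds screened plus 3 SD, cutoff fixed separately per campaign, cut at about 7.5% in these data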;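 also: 0% = DMSO wells and 100% = 10 µM SAHA wells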
NR0B1 inh: NR0B1 (DAX1) inhibition. HEK293 Gal4-DAX1 luciferase reporter, luminescence. inhibition, % at 6.75 µM. actives 0.99% (n = 340,000);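 active = inhibition above the mean over all tested compounds plus 3 SD, cut at about 4.2% in these data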;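 also: 0% = DAX1-transfected cells with DMSO and 100% = empty-vector control cells with DMSO; inhibition shows as a rise in luminescence from relieved DAX1 repression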
* = called active by the depositor; / = not tested or not shown.

SMILES	HSF1 activator	HSF1 inhib	AHR activator	HSP90 refold inh	GAA850 FXN act	NR0B1 inh
O=C(CN1C(=O)c2ccccc2S1(=O)=O)c1ccccc1F	-61	-52*	-3	12	-4	-1
Cc1ccc(-c2csc3nc(C)n(N)c(=O)c23)cc1	4	2	13	-5	0	-1
COc1cc(OC)c(OC)cc1/C=N/Nc1nc2ccccc2[nH]1	267*	246	54*	-2	1	-2
COc1ccc(N2CCN(CCCNC(=S)Nc3c(C)cccc3C)CC2)cc1	-11	-4	2	3	2	5.6*
CCC(C)N(C(=O)c1csnn1)C(C(=O)NCc1ccc(F)cc1)c1ccccc1 (stereo unspecified)	1	-6	0	0	-2	0
CC(=O)Nc1cc(C(=O)N2CCCC2)ccc1Sc1ccc(C)cc1	-12	-10	1	-3	-5	-1
O=C(Nc1ccccc1N1CCCCC1)c1cccc([N+](=O)[O-])c1	-7	7	5	1	1	-1
COC(=O)c1cccc(NC(=O)CCCN2C(=O)NC3(CCCC3)C2=O)c1	/	/	/	/	0	0
O=C(Nc1cc(C(F)(F)F)ccc1N1CCOCC1)c1cn2ccccc2n1	-6	-4	5	2	0	6.6*
COc1ccc(CNC(=O)Cn2cc3c(n2)CCCCC3)cc1	-1	-6	4	0	1	5.7*
CCN(C(=O)c1cnc(NC(C)C)cc1C(F)(F)F)c1ccc(Cl)cc1	24	6	-3	1	-3	-1
COc1ccc2nc3n(c(=O)c2c1)-c1ncccc1C(=O)NC3C (stereo unspecified)	/	/	/	/	-1	1
Cc1c(Cl)cc(C(C)C)c(O)c1CN1CCOCC1	/	/	/	/	0	1
COc1ccc(C2CC(=O)C3=C(C2)Nc2ncnn2C3c2ccccc2)cc1 (stereo unspecified)	81*	40	3	1	1	0
O=C(O)C1(Nc2ccc(Cl)cc2)CCCC1	/	/	/	/	0	5.3*
CSc1ccccc1NC(=S)Nc1cc(C)cc(C)c1	13	11	3	4	0	-1
CC(=O)c1ccc(NC(=O)Nc2cccc(Cl)c2)cc1	67*	36	-3	-3	2	2
Cc1nn(-c2ccc(F)cc2)c2nc(N)c(C#N)c(-c3cccs3)c12	2	4	65*	4	-1	-2
CCOc1ccc(NCc2nnc(SCC(=O)Nc3nc(-c4ccccc4)cs3)n2-c2ccccc2)cc1	-68	-67*	3	6	-1	-1
O=C(Nc1nc2ccccc2n1CCN1CCCC1)c1ccc(Cl)cc1	/	/	54*	-3	2	1
c1ccc(COc2ccccc2CNC2CCCC2)cc1	58*	24	-1	-1	1	1
NS(=O)(=O)c1cccc(NC(=O)CC23CC4CC(C2)CC(CC(=O)Nc2cccc(S(N)(=O)=O)c2)(C4)C3)c1	12	-3	1	6	-1	0
CCOC(=O)/C(=C/c1cn(C)c2ccccc12)NC(=O)c1ccccc1	-3	-6	49*	2	0	0
NC(=O)CSC1=N/C(=C\c2ccco2)C(=O)N1c1ccc(OC(F)F)cc1	72*	53	2	5	2	0
Cc1ccc(CC2SC(N=C(N)N)=NC2=O)cc1 (stereo unspecified)	81*	34	5	-2	1	0
SMILES	HSF1 activator	HSF1 inhib	AHR activator	HSP90 refold inh	GAA850 FXN act	NR0B1 inh
COc1ccc(-n2nc3c(N4CCC(C(=O)N5CCC(C)CC5)CC4)nnc(C)c3c2C)cc1	55*	17	0	-2	0	-1
COc1ccc(CC(=O)N2CCc3ccccc3C2)cc1	29	6	/	-1	2	-1
Cn1cc(CN2CCN(Cc3ccccc3)C(CCO)C2)c(-c2ccccc2)n1 (stereo unspecified)	-3	3	0	-1	-2	1
CCCC12CN3CCN(CC(C3)/C1=N\NC(=O)c1ccc(C(C)(C)C)cc1)C2	42	6	1	-3	1	0
O=C(COC(=O)c1cccc(S(=O)(=O)NCc2ccccc2)c1)NCC1CCCO1 (stereo unspecified)	-10	1	13	3	0	0
CCOC(=O)CC(=O)Nc1nnc(C(C)C)s1	1	-8	13	-3	0	5.3*
CCCC(=O)NC(=S)Nc1cccc(Cl)c1N1CCCCC1	10	-6	5	2	3	1
Cc1csc2nc(O)c(C(=O)NCc3ccc4c(c3)OCO4)c(=O)n12	4	1	8	/	0	-1
COc1ccccc1N1CCN(C(CNS(=O)(=O)c2cccs2)c2cccnc2)CC1 (stereo unspecified)	1	4	4	4	-1	0
CCN1C(=O)c2cccc3c(S(=O)(=O)Nc4ccccc4)ccc1c23	59*	32	9	-1	4	3
CCCS(=O)(=O)n1nc(-c2ccc(Br)cc2)cc1N	25	17	58*	-5	3	0
Cc1nc(NC(C)c2ccccc2)sc1C(=O)Nc1ccccc1 (stereo unspecified)	-89	-87*	1	2	0	1
CC1=NN(c2ccccc2)C(=O)/C1=C/c1c(O)n(-c2ccc(F)c(Cl)c2)[nH]c1=O	17	9	49*	-4	/	/
CCCc1nnc(NC(=O)c2nc(S(=O)(=O)Cc3ccc(C)cc3)ncc2Cl)s1	-82	-80*	6	5	-1	-2
CCC1(c2ccccc2)NC(=O)N(CC(=O)NC2CCCCCC2)C1=O (stereo unspecified)	/	/	2	/	1	0
O=C(N/N=C/c1sc(=O)n(-c2ccccc2)c1Cl)c1ccccc1	66*	35	1	2	2	0
Clc1ccc(-c2ccc(CNCC3CCCO3)o2)cc1 (stereo unspecified)	79*	62	3	1	5	-1
O=C(c1ccccn1)c1ccc2ccccc2n1	59*	34	0	2	2	/
O=c1[nH]c(Nc2ccccc2)cc2cc(Br)ccc12	27	5	32	/	0	0
COc1ccc(NC(=O)C2CC2)cc1-n1cnnn1	-76	-72*	9	2	1	2
CCCCN(CC)Cc1ccc(CNC(=S)Nc2cccc(F)c2)o1	-12	-1	2	1	-3	1
Cc1ccc(-c2cc(=O)c3cc(C)ccc3[nH]2)cc1	12	7	33	12	-4	-2
COc1ccccc1NC(=O)CSc1nnc(Cn2c(=O)sc3ccccc32)n1C	0	-3	15	-6	2	1
COc1cc(OC)cc(N(C(=O)CNC(=O)c2ccco2)C(C(=O)NCC2CCCO2)c2ccccc2)c1 (stereo unspecified)	-18	-1	3	2	-2	0
Cc1ccc(C(=O)COC(=O)c2cn3ccccc3n2)cc1	62*	32	1	-1	2	0
